# Data: PubChem BioAssay AID504690 (Sanford-Burnham Center for Chemical Genomics, 2011)
# The campaign covered roughly 350,000 compounds. About 2,700 (0.77%) were called active. This is one part of a sample in which actives are shown more often than they occur. Values without a mark were called inactive.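 Rule for the calls: active = inhibition reaching at least a set limit at 20 µM in the primary screen (cut at about 59% in these data); inactive = the rest.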
# Tested on: glucose-6-phosphate dehydrogenase-6-phosphogluconolactonase (Plasmodium falciparum 3D7)
# Assay: inhibition of malaria parasite G6PD (PfGluPho) – biochemical, fluorescence intensity, uHTS, primary screen (AID 504690);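 note: 0% = DMSO wells with substrate and 100% = DMSO wells lacking glucose-6-phosphate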
# Settings: PfGluPho enzyme, NADPH resazurin-diaphorase fluorescence; at 20 µM; active compounds read high
row,Structure (SMILES),inhibition
1,O=C(Nc1nnc(-c2ccccc2)o1)c1cccc(S(=O)(=O)N2CCOCC2)c1,0.98%
2,COC(=O)C(C(=O)Nc1cccc(Cl)c1C)C1CCCC1 (stereo not given),5.12%
3,Cc1cccc(-n2c(N)c(C(=O)N3CCN(C)CC3)sc2=S)c1,79.6% (active)
4,COc1cccc(C(=O)Nc2ccc3nc4n(c(=O)c3c2)CCCCC4)c1,20%
5,O=C(c1ccc(NS(=O)(=O)c2ccc3[nH]c(=O)[nH]c3c2)cc1)N1CCCCC1,-7.11%
6,CN(C)c1nccc(NCc2ccccc2)c1C#N,-1.06%
7,CN1CCN(c2ccc(NC(=O)c3cc(Cl)c4c(c3)OCCO4)cc2)CC1,-0.01%
8,O=C(Nc1nnc(S(=O)(=O)N2CCCCCC2)s1)c1cccc(Br)c1,88.1% (active)
9,Cc1cc(OCC(=O)Nc2nccs2)c2c(C)c(C)c(=O)oc2c1,0.15%
10,Cn1c(-c2sccc2OCc2cccc(C(F)(F)F)c2)n[nH]c1=S,65.3% (active)
11,CC1CCCC(N2CCN(C(=O)c3ccc(F)cc3)CC2)C1 (stereo not given),12.6%
12,COC(=O)c1sc(N2CCN(Cc3ccccc3)CC2)nc1N,-11.2%
13,CCN(C(=O)CSc1nnc(-c2ccncc2)o1)c1ccccc1,-2.03%
14,Cn1c(N)cc(=O)n(C)c1=S,-4.84%
15,Cc1ccnc(SC2CC(=O)N(c3ccccc3)C2=O)n1 (stereo not given),-11.7%
16,Fc1ccc(/C=N/n2c(COc3ccccc3)n[nH]c2=S)cc1,27.2%
17,O=C(NC1CCCC1)C(c1ccc(N2CCOCC2)cc1)N(C(=O)c1ccco1)c1ccccc1F (stereo not given),1.31%
18,COc1ccc(OC)c(/C=C/C(=O)c2ccc3c(c2)OCO3)c1,2.18%
19,CC(C)(C)c1nnc(NC(=O)C2c3ccccc3Oc3ccccc32)s1,77.4% (active)
20,CC(C)(C)c1ccc(C(=O)N2CCN(CCNC(=O)C(=O)Nc3ccc(F)cc3)CC2)cc1,0.45%
21,NS(=O)(=O)c1ccc(CNC(=O)c2cc(S(=O)(=O)N3CCOCC3)ccc2N2CCCC2)cc1,2.61%
22,CC(C)C(c1nnnn1C1CCCCC1)N1CCN(C(=O)c2ccco2)CC1 (stereo not given),-12.7%
23,CC1CCN(c2nc3c(c(=O)[nH]c(=O)n3C)n2CCCc2ccccc2)CC1,12.8%
24,O=C(Cc1ccsc1)N1CCN(S(=O)(=O)c2cc(C(F)(F)F)cc(C(F)(F)F)c2)CC1,9.01%
25,O=C(CCN1C(=O)COc2ccccc21)NCCCN1CCN(c2ccc(F)cc2)CC1,-3.8%
